# Results: PubChem BioAssay AID504546 (Broad Institute, 2011)
# Inconclusive results are not listed. The source made the active and inactive calls.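 The calls were made as follows: active = every repeat run fits a falling-signal curve with half-maximal potency within ten times top tested dose; inconclusive = runs disagree, or flat moderate drop, or poor fit; inactive = every run inactive, including signal moving upward.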
# Assay: inhibition of ADP-Glo detection reagents, dose response, artefact control for CDK5 inhibitor project, biochemical, luminescence, cherry-picked samples, set 2 (AID 504546)
# Conditions: ADP-Glo detection reagent counter screen, 5 uM ADP; series mostly up to 30 µM
row,SMILES,outcome
1,Oc1ccc(-c2nc(-c3ccc(O)c(O)c3)cs2)cc1,inactive
2,CC(C)n1cnc2c(Nc3cccc(F)c3)nc(NCCO)nc21,inactive
3,O=[N+]([O-])c1ccc2c(c1)-c1ccccc1C2=NO,inactive
4,CC(C)C[C@H](CO)Nc1nc(Nc2cccc(Cl)c2)c2ncn(C(C)C)c2n1,inactive
5,Oc1ccc(/C=N/Nc2ccc(C(F)(F)F)cn2)cc1,inactive
6,CN(C)N1C(N)=C(C#N)C(c2cccs2)C2=C1CCCC2=O (stereo not given),inactive
7,COc1ccc(C(=O)c2sc(NC(C)C)nc2N)cc1OC,inactive
8,Oc1ccc(/C=N/Nc2cccc(Cl)n2)c(O)c1,inactive
9,Cc1cccc(/N=C/c2c(O)ccc3oc4c(c23)CCCC4)n1,inactive
10,O=C(O)c1ccc(/C=N/Nc2ncc(C(F)(F)F)cc2Cl)cc1,inactive
11,Cc1nn(-c2nc3ccccc3[nH]2)c(=O)c2ccccc12,inactive
12,Oc1ccc(/C=N/Nc2nccnc2Cl)c(O)c1,inactive
13,CC(C)n1cnc2c(NCc3ccc(S(N)(=O)=O)cc3)nc(NCc3ccc(S(N)(=O)=O)cc3)nc21,inactive
14,FC(F)(F)c1ccc(N/N=C/c2cccnc2)nc1,inactive
15,COc1ccc2nc(C)cc(Nc3ccc(C)cc3)c2c1,inactive
16,Nc1nc(Nc2ccccc2F)sc1C(=O)c1ccccc1,inactive
17,CNS(=O)(=O)c1ccc2c3c(cccc13)C(=O)N2,inactive
18,COc1cccc(C(=O)c2sc(NC(C)C)nc2N)c1,inactive

row,SMILES,outcome
1,COc1ccc2oc(C(=O)NCCC(C)C)c(C)c2c1,inactive
2,CCCc1cc(-c2[nH]ncc2-c2ccc(C(=O)OCC)o2)c(O)cc1O,inactive
3,Cc1ccc2nc(NCc3ccccc3)c(C#N)cc2c1,inactive
4,O=C(Nc1csc(Cc2c(Cl)cccc2Cl)n1)NN1CCOCC1,inactive
5,Clc1cnc(N/N=C/c2ccncc2)c(Cl)c1,inactive
6,COc1cccc(C(=O)N2CCN(c3ccccn3)CC2)c1,inactive
7,COc1ccc(Nc2nc(N)c(C(=O)c3ccc(F)cc3)s2)cc1,inactive
8,Nc1cc2c(cc1[N+](=O)[O-])-c1ccccc1C2=NO,inactive
9,COc1ccc(C(=O)c2sc(Nc3ccccc3F)nc2N)cc1,inactive
10,CCc1ncc(/C=C2\C(=O)Nc3ccccc32)[nH]1,inactive
11,COc1cc2c(ccc3cc(OC)c(OC)c(O)c32)cc1O,inactive
12,Cc1ccc(C(=O)O/N=C(\N)c2ccccn2)cc1C,inactive
13,CCC(C)(C)C1CCc2[nH]nc(C(=O)NCCN3CCOCC3)c2C1 (stereo not given),inactive
14,COc1cc(/C=N/Nc2ccc(C(F)(F)F)cn2)cc(OC)c1O,inactive
15,N#Cc1c(N)n(C2OC(CO)C(O)C2O)c2ncnc(N)c12 (stereo not given),inactive
16,COc1cc(OC)cc(C(=O)NNC(=O)c2ccccn2)c1,inactive
17,Cc1[nH][nH]c(=O)c1C(c1ccccc1[N+](=O)[O-])C(C#N)C#N (stereo not given),inactive
